Test results: PubChem BioAssay (NCI)
This is part of a sample that, as a whole, favours compounds with a hit. Of some 83,000 tested, about 20% had one in any assay.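 The test compound was applied at a single concentration to cells in 96-well plates for 48 hours, and percent growth was recorded.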 Calls of active or inactive are those of the source. How the source made its calls: active means growth percent below 10; inactive means the rest.

What follows are compounds tested on HL-60(TB) leukemia (assay: NCI-60 one-dose screen, 48 h (100 = growth as untreated, 0 = no growth, -100 = all killed)). Settings: 10 µM unless noted.

SMILES	growth
c1ccc(CNc2ccc3nc(CCC4CCCCC4)[nH]c3c2)cc1	47% (inactive)
CCCCC(CCc1ccc([N+](=O)[O-])cc1)(C(C)=O)C(=O)OCC (stereo not given)	93% (inactive)
Cc1nn(-c2ccc([N+](=O)[O-])cc2)c2ncnc(NCCc3ccccc3)c12	65.9% (inactive)
COc1cc(Cc2cc(-c3ccccc3)n[nH]c2=O)cc(OC)c1OC	53.4% (inactive)
O=C1c2ccccc2C(=O)c2cc(Cn3c[n+](Cc4ccc5ccccc5c4)c4ccccc43)ccc21	-49.2% (active)
N=C(N)c1ccc(-c2ccc(-c3ccc(Cl)cc3Cl)s2)nc1	-35.7% (active)
CC/C(=C(\CC)c1ccc(OCCN(CC)CC)cc1)c1ccc(OCCN(CC)CC)cc1	-3.52% (active)
Cc1ccc2[nH]c(=O)cc(-n3nncc3COc3ccc(C=O)cc3)c2c1	107% (inactive)
CC(O)CN(CC(C)O)N(CC(C)O)CC(C)O (stereo not given)	102% (inactive)
CNc1ccc(N)cc1	109% (inactive)
CCN(CC)CCCCCCCNc1c2ccc(Cl)cc2nc2ccc(OC)cc12	-46.9% (active)
CS(=O)(=O)Nc1cccc(-c2ccc3ncnc(Nc4ccc(F)c(Cl)c4)c3c2)c1	24.8% (inactive)
Clc1ccc(/C=C2\CCCC3=C2N=C2SC=NN2C3c2ccc(Cl)cc2)cc1 (stereo not given)	91.1% (inactive)
COc1ccc(/C=C(/C(=O)N2CCN(c3ccc(C)cc3)CC2)c2cc(OC)c(OC)c(OC)c2)cc1N	-24.2% (active)
CCOC(=O)c1cc(-c2ccc(OC)cc2)[nH]c1NNC(=O)CCOC	90.8% (inactive)
O=C(NCc1cccc(CNC(=O)Nc2nc3ccccc3[nH]2)c1)Nc1nc2ccccc2[nH]1	10.1% (inactive)
CO[C@H]1/C=C/O[C@@]2(C)Oc3c(C)c(O)c4c(c3C2=O)C(=O)C(/C=N/N(c2ccccc2)c2ccccc2)=C(NC(=O)/C(C)=C\C=C\[C@H](C)[C@H](O)[C@@H](C)[C@@H](O)[C@@H](C)[C@H](OC(C)=O)[C@@H]1C)C4=O	-12.5% (active)
COc1ccc2nc3cc(Cl)ccc3c(Nc3cc(CN4CCCC4)c(O)c(CN4CCCC4)c3)c2n1	-20.4% (active)
Cc1cc(C)c2c(n1)sc1c(Nc3ccc(Cl)cc3)ncnc12	-19.1% (active)
CC(C)[C@@H]1CC[C@]2(CO2)[C@@H]2C(=O)OCC(C(=O)O)=C[C@H]21	-12.4% (active)

SMILES	growth
COC(=O)C1=C(C(=O)ON)C2C=CC1(C(Cc1ccccc1)Nc1ccccc1)O2 (stereo not given)	18.9% (inactive)
CCC1=C(c2ccc(OC)cc2)C(C)(C)Oc2c1ccc(O)c2CN1CCCC1	-25.4% (active)
O=[N+]([O-])c1cccc(-c2cc(-c3cc(Br)ccc3O)[nH]n2)c1	-17.1% (active)
Nc1nc(N)c2nc3c(nc2n1)CCCCCCCCCC3	33.4% (inactive)
Oc1cccc(-c2nc(-c3n[nH]c(=S)n3-c3ccccc3)cc3c2[nH]c2ccccc23)c1	4.29% (active)
O=C(O)C(C(=O)O)c1cccc2ccccc12	98.6% (inactive)
COc1ccc(NC(=O)/C=C/c2ccc(NC(=O)N3CCCC3)cc2)cn1	102% (inactive)
CCSc1nnc(Nc2ccc(C(C)C)cc2)s1	48.8% (inactive)
O=C1NC(=O)/C(=C/c2ccc(Cl)cc2Cl)N1	97% (inactive)
COc1ccc2c(c1)C(c1c[nH]c3ccccc13)(c1c[nH]c3ccccc13)CCO2	41.2% (inactive)
COc1cc2c(cc1O)C(=O)CCCC2	90.3% (inactive)
O=C1/C(=C/c2ccc(O)cc2)COc2ccc(-c3ccccc3)cc21	-51% (active)
O=C1N[C@@H]2[C@@H](O)[C@@H](O)[C@H](O)C[C@H]2c2cc3c(c(O)c21)OCCO3	-18.8% (active)
CN1CCN(CCCN2c3ccccc3Sc3ccc(C(F)(F)F)cc32)CC1	83.8% (inactive)
Cc1nc2cnc(N)c(C#Cc3cncc(C(=O)Nc4ccc(CN5CCN(C)CC5)c(C(F)(F)F)c4)c3)c2nc1C	-16.4% (active)
COc1cc2c(c(O)c1Cl)C(=O)c1c(O)cc(C[C@H](C)O)cc1[C@H]2[C@H]1c2cc(C[C@H](C)O)cc(O)c2C(=O)c2c1cc(OC)c(Cl)c2O	1.89% (active)
Nc1cccc(-c2nc3sccn3c2-c2ccnc(NCCCNS(=O)(=O)c3cccc4ccccc34)n2)c1	7% (active)
COc1cc2nc(Nc3ccc(F)cc3)nc(N)c2cc1OC	79.4% (inactive)
CC(C)(C)c1nn(-c2ccccc2)c2c1C(=O)CSC(c1ccc3c(c1)OCO3)N2 (stereo not given)	89.5% (inactive)
CCCCCCCCN(CCCCCCCC)CCCCCCNc1cc(OC)cc2cccnc12	83.6% (inactive)
